# Values without a mark were called inactive. Unless noted, calls follow the shape of the dose curve; as a rule, active = well fitted curve in the direction sought with a large enough effect (not every such curve was filed as active); inconclusive = small, poorly fitted or top-dose-only effect, or effect the other way, or another doubt; inactive = no such curve, though single readings can be large or run the other way.
# Biological target: Pyruvate kinase PKM (Homo sapiens) (UniProt P14618)
# Test: qHTS Assay for Activators of Human Muscle Pyruvate Kinase (AID 954);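 also: 0% = uninhibited enzyme and -100% = no enzyme or full thiadiazolimine inhibition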
# Details: purified human muscle pyruvate kinase, luciferase-coupled luminescence, 1 h; series mostly up to 57.5 µM; activity change, negative = inhibition: at the top concentration
# Outline: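 PKM2, human, >95% pure, 0.1 nM; PEP 0.5 mM (Km), ADP 0.1 mM; 50 mM imidazole pH 7.2, 50 mM KCl, 0.01% Tween 20, 0.05% BSA; 1 h RT; luciferase luminescence readout.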
# Sequence of Pyruvate kinase PKM (Homo sapiens) (P14618 whole entry, looked up): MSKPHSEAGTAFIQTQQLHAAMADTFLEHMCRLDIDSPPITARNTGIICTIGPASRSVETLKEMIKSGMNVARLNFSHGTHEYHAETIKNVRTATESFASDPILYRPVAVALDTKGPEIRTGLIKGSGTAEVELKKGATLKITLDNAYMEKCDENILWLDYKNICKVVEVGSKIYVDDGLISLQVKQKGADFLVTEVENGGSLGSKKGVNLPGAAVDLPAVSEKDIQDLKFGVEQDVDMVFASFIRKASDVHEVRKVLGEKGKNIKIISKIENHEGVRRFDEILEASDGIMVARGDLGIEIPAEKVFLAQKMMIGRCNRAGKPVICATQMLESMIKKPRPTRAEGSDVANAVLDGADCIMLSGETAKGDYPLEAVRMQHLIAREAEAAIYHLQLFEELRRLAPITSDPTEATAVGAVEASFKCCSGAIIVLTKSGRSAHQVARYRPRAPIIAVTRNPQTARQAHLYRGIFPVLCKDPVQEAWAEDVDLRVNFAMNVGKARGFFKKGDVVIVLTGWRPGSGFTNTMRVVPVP
row,Structure (SMILES),"activity change, negative = inhibition [%]"
1,CNCCCC12CCC(c3ccccc31)c1ccccc12,-6.73
2,Fc1ccc([C@@H]2CCNC[C@H]2COc2ccc3c(c2)OCO3)cc1,-20.6
3,Cn1cnc2c1c(=O)[nH]c(=O)n2C,0.584
4,O=C(c1ccc(F)cc1)C1CCN(CCn2c(=O)[nH]c3ccccc3c2=O)CC1,0.186
5,CC[N+](CC)(CC)CCOc1cccc(OCC[N+](CC)(CC)CC)c1OCC[N+](CC)(CC)CC,-28.9
6,CN(C)CCOC(c1ccccc1)c1ccccc1,-16.8
7,COc1ccc(C2CNC(=O)C2)cc1OC1CCCC1 (stereo not drawn),-2.85
8,CCCCc1oc2ccccc2c1C(=O)c1cc(I)c(OCCN(CC)CC)c(I)c1,-16.2
9,CCOC(=O)Nc1ccc(NCc2ccc(F)cc2)nc1N,3.9
10,Cn1ccc2cc3c(cc21)CCN3C(=O)Nc1cccnc1,-104
11,C[C@](N)(Cc1ccc(O)c(O)c1)C(=O)O,0.871
12,NCCCCCC(=O)O,-9.44
13,Cc1cnc(C(=O)NCCc2ccc(S(=O)(=O)NC(=O)NC3CCCCC3)cc2)cn1,-15.6
14,CN(C)c1nc(N(C)C)nc(N(C)C)n1,-10.6
15,COc1nc(C)nc(Cl)c1NC1=NCCN1,-4.93
16,Cc1cc(C(C)(C)C)cc(C)c1CC1=NCCN1,-13.1
17,CN(C)CCCN1c2ccccc2CCc2ccc(Cl)cc21,-17.1
18,Clc1ccc2c(c1)C(N1CCNCC1)=Nc1ccccc1O2,-13.2
19,O=C1N(c2ccccc2)c2ccccc2C1(Cc1ccncc1)Cc1ccncc1,-9.63
20,Nc1nnc(-c2cccc(Cl)c2Cl)c(N)n1,-11.6

# Biological target: Pyruvate kinase (Leishmania mexicana) (UniProt Q27686)
# Sequence (Q27686 2-499 E452W): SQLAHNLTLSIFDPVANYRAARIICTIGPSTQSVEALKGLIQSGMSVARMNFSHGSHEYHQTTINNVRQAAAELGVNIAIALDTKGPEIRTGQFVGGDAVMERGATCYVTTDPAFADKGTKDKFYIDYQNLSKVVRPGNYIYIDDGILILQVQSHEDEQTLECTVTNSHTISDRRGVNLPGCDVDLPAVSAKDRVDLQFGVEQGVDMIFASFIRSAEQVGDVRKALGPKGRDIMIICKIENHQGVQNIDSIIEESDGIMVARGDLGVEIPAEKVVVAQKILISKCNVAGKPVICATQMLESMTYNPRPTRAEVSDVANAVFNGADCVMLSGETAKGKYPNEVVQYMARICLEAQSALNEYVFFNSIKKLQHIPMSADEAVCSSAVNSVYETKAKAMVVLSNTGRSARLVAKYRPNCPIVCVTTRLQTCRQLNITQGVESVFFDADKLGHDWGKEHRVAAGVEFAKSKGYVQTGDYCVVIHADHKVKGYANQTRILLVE
# Test: qHTS Validation Assay for Activators of Leishmania Mexicana Pyruvate Kinase (AID 959; active = well fitted activation curve with a large enough effect)
# Details: purified L. mexicana pyruvate kinase, enzyme activity; series mostly up to 57.5 µM; activity change, positive = activation: at the top concentration
# Outline: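 Eight-point qHTS titrations in triplicate, data normalized to DMSO neutral control. Reaction: 0.2 nM LmPYK E451W mutant, 0.5 mM PEP, 0.1 mM ADP, 7 mM MgCl2, pH 7.2, one hour at room temperature; luminescent ATP detection.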
row,Structure (SMILES),"activity change, positive = activation [%]"
1,O=C(Nc1ccc([N+](=O)[O-])cc1Cl)c1cc(Cl)ccc1O,-71.8
2,Cn1ccc2cc3c(cc21)CCN3C(=O)Nc1cccnc1,-90.9
3,O=C1c2c(O)ccc(O)c2C(=O)c2c(NCCNCCO)ccc(NCCNCCO)c21,-36

# From PubChem BioAssay (NCATS)
